Test results from PubChem BioAssay (EPA / NIEHS).
Several values for one entry are separate records, joined by “and”; a condition that tells them apart may be missing. Identical values can stand only once. Inconclusive results are not listed. Some compounds were tested as several samples or in several runs, with calls that do not always agree. Activity calls are given as the source filed them. The calls were made as follows, unless noted: active = hit-call score of the fitted dose curve at least 0.9, where 1 is the maximum; inconclusive = response in the unintended direction; inactive = score below 0.9.

Columns and labels:
[1] = molecular target: mouse Estrogen Receptor alpha (Era), Esr1 (gene 13982) (UniProt P19785); assay: NVS_NR_mERa: NovaScreen (NVS) Nuclear Receptor Binding Assay for mouse Estrogen Receptor alpha (Era) (AID 2283378);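 also: hit means loss of bound radioligand signal relative to DMSO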
mouse Estrogen Receptor alpha (Era), Esr1 (gene 13982), sequence (P19785 whole entry, looked up): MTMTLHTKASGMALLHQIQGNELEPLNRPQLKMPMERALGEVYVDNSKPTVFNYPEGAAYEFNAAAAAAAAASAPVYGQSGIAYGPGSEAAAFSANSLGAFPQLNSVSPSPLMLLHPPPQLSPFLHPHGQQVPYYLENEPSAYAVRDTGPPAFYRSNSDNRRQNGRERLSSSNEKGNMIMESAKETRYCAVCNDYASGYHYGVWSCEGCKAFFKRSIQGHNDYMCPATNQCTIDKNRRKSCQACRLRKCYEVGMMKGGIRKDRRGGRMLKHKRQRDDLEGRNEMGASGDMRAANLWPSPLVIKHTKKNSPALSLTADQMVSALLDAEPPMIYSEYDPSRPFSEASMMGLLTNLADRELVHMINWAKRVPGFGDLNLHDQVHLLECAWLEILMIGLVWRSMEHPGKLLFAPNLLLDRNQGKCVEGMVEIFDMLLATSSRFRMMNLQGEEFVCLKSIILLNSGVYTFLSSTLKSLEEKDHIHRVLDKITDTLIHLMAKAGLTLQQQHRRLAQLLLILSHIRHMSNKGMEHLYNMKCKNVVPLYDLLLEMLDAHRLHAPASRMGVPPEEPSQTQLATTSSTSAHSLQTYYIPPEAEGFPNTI
Method in brief: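 Filter radiodetection of radioligand displacement from extracted receptor protein, measured 18 h post-dose. Single 25 uM concentration in duplicate initially, with concentration-series follow-up. Binding loss fitted relative to DMSO.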

[2] = molecular target: Estrogen receptor (Homo sapiens) (UniProt P03372); assay: OT_ERa_GFPERaERE_0480: Odyssey Thera (OT) 8-hour HeLa Transcription Induction Assay for Estrogen Receptor (AID 2283381; active = hit-call score of the fitted dose curve at least 0.9, where 1 is the maximum; inactive = score below 0.9)
Estrogen receptor (Homo sapiens), sequence (P03372 whole entry, looked up): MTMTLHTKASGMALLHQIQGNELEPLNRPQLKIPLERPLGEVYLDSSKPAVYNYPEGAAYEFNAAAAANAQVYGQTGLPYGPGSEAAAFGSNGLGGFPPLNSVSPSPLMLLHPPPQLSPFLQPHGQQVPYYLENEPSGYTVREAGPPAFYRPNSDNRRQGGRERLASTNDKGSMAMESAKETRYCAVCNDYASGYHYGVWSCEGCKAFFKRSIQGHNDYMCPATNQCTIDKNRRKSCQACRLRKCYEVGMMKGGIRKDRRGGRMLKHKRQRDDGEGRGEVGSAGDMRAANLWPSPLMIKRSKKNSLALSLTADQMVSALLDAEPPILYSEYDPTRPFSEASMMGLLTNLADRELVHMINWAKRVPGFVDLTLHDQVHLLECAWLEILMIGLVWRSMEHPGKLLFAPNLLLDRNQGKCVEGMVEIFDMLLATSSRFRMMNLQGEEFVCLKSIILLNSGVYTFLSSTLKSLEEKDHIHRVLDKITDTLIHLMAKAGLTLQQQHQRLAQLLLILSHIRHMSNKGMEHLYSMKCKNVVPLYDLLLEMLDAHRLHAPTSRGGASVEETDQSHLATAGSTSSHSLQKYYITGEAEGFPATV
Method in brief: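 GFP-ERE reporter, HeLa, 8 h exposure. Readout: fluorescence microscopy, high-content image analysis. Fit direction positive vs DMSO negative control.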

[3] = molecular target: Estrogen receptor (Homo sapiens) (UniProt P03372); assay: OT_ERa_GFPERaERE_0120: Odyssey Thera (OT) 2-hour HeLa Transcription Induction Assay for Estrogen Receptor (AID 2283382)
Method in brief: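 Fluorescence microscopy read-out: inducible fluorescent protein reporter in HeLa cells, imaged 2 h post-dose. Signal increase over DMSO negative control fitted as single primary endpoint via high content image analysis.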

[4] = molecular target: Peroxisome proliferator-activated receptor gamma (Homo sapiens) (UniProt P37231); assay: OT_PPARg_PPARgSRC1_0480: Odyssey Thera (OT) 8-hour Protein-Complementation Assay for Peroxisome Proliferator-activated Receptor Gamma / SRC-1 Co-activator (AID 2283387);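 also: nuclear to cytoplasmic split Venus YFP fluorescence ratio reporting PPARg SRC-1 interaction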
Peroxisome proliferator-activated receptor gamma (Homo sapiens), sequence (P37231 whole entry, looked up, the tested form may be a part): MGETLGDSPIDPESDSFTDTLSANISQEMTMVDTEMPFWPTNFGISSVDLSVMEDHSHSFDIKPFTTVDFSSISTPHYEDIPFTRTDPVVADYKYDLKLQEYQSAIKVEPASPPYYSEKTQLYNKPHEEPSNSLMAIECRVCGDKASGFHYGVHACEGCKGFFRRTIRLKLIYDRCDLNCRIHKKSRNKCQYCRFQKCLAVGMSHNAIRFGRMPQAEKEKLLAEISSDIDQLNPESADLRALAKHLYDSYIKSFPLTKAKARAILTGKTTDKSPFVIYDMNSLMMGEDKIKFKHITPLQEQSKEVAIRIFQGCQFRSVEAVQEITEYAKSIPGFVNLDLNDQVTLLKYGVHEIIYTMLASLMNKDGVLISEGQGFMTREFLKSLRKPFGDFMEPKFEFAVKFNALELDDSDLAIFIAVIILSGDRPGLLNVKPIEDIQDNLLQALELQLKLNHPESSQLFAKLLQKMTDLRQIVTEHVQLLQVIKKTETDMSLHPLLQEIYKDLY
Method in brief: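 Protein-fragment complementation of split Venus YFP reports PPARg/SRC-1 interaction in HEK293T (transfected 48 h before treatment), exposed 8 h. Readout: N/C fluorescence ratio at 488 nm from imaging, Draq5 for segmentation, positive fit relative to DMSO.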

[5] = molecular target: Peroxisome proliferator-activated receptor gamma (Homo sapiens) (UniProt P37231); assay: OT_PPARg_PPARgSRC1_1440: Odyssey Thera (OT) 24-hour Protein-Complementation Assay for Peroxisome Proliferator-activated Receptor Gamma/ SRC-1 Co-activator (AID 2283388);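 also: nuclear to cytoplasmic ratio of reconstituted Venus YFP fluorescence in fixed imaged cells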
Method in brief: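 Readout is the 488 nm N/C fluorescence ratio from fixed, Draq5-stained HEK293T cells after 24 h compound exposure. Cells carried transiently transfected PPARg and SRC-1 fused to Venus fragments, transfected 48 h before treatment.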

[6] = molecular target: Estrogen receptor beta (Homo sapiens) (UniProt Q92731); assay: OT_ER_ERbERb_1440: Odyssey Thera (OT) 24-hour HEK293T Protein-Complementation Assay for Estrogen Receptor-beta/-beta Homodimer (AID 2283380);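 also: scored as signal increase over DMSO baseline for both agonists and antagonists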
Estrogen receptor beta (Homo sapiens), sequence (Q92731 whole entry, looked up, the tested form may be a part): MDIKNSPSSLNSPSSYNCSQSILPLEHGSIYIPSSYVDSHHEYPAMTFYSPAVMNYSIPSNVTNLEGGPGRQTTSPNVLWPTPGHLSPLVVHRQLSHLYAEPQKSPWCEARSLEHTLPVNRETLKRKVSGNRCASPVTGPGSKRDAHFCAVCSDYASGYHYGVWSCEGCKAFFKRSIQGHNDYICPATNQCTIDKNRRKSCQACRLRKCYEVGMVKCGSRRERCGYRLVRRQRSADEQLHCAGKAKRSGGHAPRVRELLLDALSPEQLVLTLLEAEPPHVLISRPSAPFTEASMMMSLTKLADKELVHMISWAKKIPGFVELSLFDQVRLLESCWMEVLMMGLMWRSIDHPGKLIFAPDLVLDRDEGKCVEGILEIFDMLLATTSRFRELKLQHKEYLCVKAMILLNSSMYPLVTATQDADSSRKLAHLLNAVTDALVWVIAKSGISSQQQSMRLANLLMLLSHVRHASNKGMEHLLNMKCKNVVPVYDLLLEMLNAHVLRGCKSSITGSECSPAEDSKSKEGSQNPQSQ
Method in brief: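 HEK293T cells stably expressing ER beta LBD (aa 310-547) homodimer fragment-complementation reporter, dosed 24 h. Cells formaldehyde-fixed, Draq5-stained; gain in nuclear (agonist) or nuclear plus cytoplasmic (antagonist) fluorescence versus DMSO read by laser scanning cytometry.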

[7] = molecular target: Bile acid receptor (Homo sapiens) (UniProt Q96RI1); assay: OT_FXR_FXRSRC1_0480: Odyssey Thera (OT) 8-hour HEK293T Protein-Complementation Assay for Farnesoid X receptor/SRC-1 Co-activator (AID 2283383)
Bile acid receptor (Homo sapiens), sequence (Q96RI1 whole entry, looked up, the tested form may be a part): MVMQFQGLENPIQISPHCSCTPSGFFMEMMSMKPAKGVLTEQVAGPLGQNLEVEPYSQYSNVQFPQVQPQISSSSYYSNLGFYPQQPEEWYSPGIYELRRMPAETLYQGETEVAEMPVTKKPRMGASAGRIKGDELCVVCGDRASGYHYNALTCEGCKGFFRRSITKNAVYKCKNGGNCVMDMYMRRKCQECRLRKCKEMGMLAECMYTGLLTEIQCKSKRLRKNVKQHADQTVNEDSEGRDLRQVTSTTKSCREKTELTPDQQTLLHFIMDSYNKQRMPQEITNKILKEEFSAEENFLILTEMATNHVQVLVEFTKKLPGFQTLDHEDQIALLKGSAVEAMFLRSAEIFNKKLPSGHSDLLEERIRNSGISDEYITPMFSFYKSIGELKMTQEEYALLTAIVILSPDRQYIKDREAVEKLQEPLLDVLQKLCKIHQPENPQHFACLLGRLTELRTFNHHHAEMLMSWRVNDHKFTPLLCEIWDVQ
Method in brief: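 Fluorescence intensity read-out, 8 h post-dose, HEK293T protein-fragment complementation; FXR bait and SRC-1 prey each linked to reporter fragments. Activity scored as signal increase over DMSO negative control.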

[8] = molecular target: Bile acid receptor (Homo sapiens) (UniProt Q96RI1); assay: OT_FXR_FXRSRC1_1440: Odyssey Thera (OT) 24-hour HEK293T Protein-Complementation Assay for Farnesoid X receptor/SRC-1 Co-activator (AID 2283384)
Method in brief: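 Fluorescence readout, 24 h post-dose, HEK293T; FXR and SRC-1 fused to complementary reporter fragments, association reconstitutes signal. Positive-direction fit vs DMSO baseline.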

[9] = molecular target: Retinoic acid receptor RXR-alpha (Homo sapiens) (UniProt P19793); assay: OT_NURR1_NURR1RXRa_0480: Odyssey Thera (OT) 8-hour HEK293T Protein Complementation Assay for Nurr1/retinoid X receptor (RXR) (AID 2283385)
Retinoic acid receptor RXR-alpha (Homo sapiens), sequence (P19793 whole entry, looked up, the tested form may be a part): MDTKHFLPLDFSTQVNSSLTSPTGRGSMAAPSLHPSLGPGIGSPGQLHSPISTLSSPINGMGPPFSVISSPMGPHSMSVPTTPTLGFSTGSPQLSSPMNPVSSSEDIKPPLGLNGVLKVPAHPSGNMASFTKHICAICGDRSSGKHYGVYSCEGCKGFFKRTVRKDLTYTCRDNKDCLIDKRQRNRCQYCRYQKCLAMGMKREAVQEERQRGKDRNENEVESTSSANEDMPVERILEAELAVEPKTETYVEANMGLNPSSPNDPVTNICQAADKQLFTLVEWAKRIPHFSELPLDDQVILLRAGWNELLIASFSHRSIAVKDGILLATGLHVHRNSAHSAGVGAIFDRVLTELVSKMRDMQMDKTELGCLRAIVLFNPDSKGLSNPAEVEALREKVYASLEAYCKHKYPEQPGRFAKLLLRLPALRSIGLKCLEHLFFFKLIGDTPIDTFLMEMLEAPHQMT
Method in brief: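 Read-out: fluorescence from protein-fragment complementation between Nurr1 and RXRα in human HEK293T cells, 8 h after dosing. DMSO served as negative control; increased signal counted as activity.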

[10] = molecular target: Retinoic acid receptor RXR-alpha (Homo sapiens) (UniProt P19793); assay: OT_NURR1_NURR1RXRa_1440: Odyssey Thera (OT) 24-hour HEK293T Protein Complementation Assay for Nurr1/retinoid X receptor (RXR) (AID 2283386)
Method in brief: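 Fluorescence PCA read-out; HEK293T; 24 h post-dose; bait/prey fused to reporter fragments; gain-of-signal fit vs DMSO negative control.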

[11] = CEETOX_H295R_11DCORT: CeeTox H295R High-throughput Steroidogenesis Assay for 11-Deoxycortisol (11DCORT) (AID 2283432; active = hit-call score of the fitted dose curve at least 0.9, where 1 is the maximum; inactive = score below 0.9;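 as to AC50: 11-deoxycortisol secreted into the medium measured by LC-MS/MS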); conditions: actives raise or lower the signal
Method in brief: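 Human adrenal H295R cells were prestimulated with 10 uM forskolin for 48 h, then exposed to test chemical (0.1% DMSO final) for 48 h. Medium 11-deoxycortisol was quantified by MTBE extraction and HPLC-MS/MS; bidirectional fitting relative to DMSO.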

[12] = CEETOX_H295R_OHPREG: CeeTox H295R High-throughput Steroidogenesis Assay for OH-Pregnenolone (OHPREG) (AID 2283434; active = hit-call score of the fitted dose curve at least 0.9, where 1 is the maximum; inactive = score below 0.9); conditions: actives raise or lower the signal
Method in brief: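 H295R, 10 uM forskolin pre-stim 48 h; test chemical 48 h, 0.1% DMSO final. MTBE extraction, reverse-phase C18 HPLC-ESI+ MS/MS of medium. Gain/loss vs DMSO; viability by MTT in same wells.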

[13] = CEETOX_H295R_OHPROG: CeeTox H295R High-throughput Steroidogenesis Assay for OH-Progesterone (OHPROG) (AID 2283435; active = hit-call score of the fitted dose curve at least 0.9, where 1 is the maximum; inactive = score below 0.9;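 as to AC50: 17alpha-hydroxyprogesterone secreted into medium measured by HPLC-MS/MS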); conditions: actives raise or lower the signal
Method in brief: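 HPLC-MS/MS quantification of 17alpha-hydroxyprogesterone secreted by H295R cells after 48 h chemical exposure, following 48 h 10 uM forskolin prestimulation. Gain or loss of signal fitted relative to DMSO. Viability checked by MTT in the same wells.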

[14] = CEETOX_H295R_CORTIC: CeeTox H295R High-throughput Steroidogenesis Assay for Corticosterone (CORTIC) (AID 2283437; active = hit-call score of the fitted dose curve at least 0.9, where 1 is the maximum; inactive = score below 0.9;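 also: corticosterone secreted into medium quantified by mass spectrometry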); conditions: actives raise or lower the signal
Method in brief: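 48 h forskolin (10 uM) prestim, then 48 h chemical exposure, final DMSO 0.1%. Readout: corticosterone in medium by LC-MS/MS after MTBE extraction. Gain/loss fit vs DMSO; MTT viability in same wells.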

[15] = molecular target: Agonist Androgen Response Element (ARE), AR (gene 367) (UniProt P10275); assay: OT_AR_ARELUC_AG_1440: Odyssey Thera (OT) 24-hour CHO-K1 Luciferase Assay for Agonist Androgen Response Element (ARE) (AID 2283379)
Agonist Androgen Response Element (ARE), AR (gene 367), sequence (P10275 whole entry, looked up): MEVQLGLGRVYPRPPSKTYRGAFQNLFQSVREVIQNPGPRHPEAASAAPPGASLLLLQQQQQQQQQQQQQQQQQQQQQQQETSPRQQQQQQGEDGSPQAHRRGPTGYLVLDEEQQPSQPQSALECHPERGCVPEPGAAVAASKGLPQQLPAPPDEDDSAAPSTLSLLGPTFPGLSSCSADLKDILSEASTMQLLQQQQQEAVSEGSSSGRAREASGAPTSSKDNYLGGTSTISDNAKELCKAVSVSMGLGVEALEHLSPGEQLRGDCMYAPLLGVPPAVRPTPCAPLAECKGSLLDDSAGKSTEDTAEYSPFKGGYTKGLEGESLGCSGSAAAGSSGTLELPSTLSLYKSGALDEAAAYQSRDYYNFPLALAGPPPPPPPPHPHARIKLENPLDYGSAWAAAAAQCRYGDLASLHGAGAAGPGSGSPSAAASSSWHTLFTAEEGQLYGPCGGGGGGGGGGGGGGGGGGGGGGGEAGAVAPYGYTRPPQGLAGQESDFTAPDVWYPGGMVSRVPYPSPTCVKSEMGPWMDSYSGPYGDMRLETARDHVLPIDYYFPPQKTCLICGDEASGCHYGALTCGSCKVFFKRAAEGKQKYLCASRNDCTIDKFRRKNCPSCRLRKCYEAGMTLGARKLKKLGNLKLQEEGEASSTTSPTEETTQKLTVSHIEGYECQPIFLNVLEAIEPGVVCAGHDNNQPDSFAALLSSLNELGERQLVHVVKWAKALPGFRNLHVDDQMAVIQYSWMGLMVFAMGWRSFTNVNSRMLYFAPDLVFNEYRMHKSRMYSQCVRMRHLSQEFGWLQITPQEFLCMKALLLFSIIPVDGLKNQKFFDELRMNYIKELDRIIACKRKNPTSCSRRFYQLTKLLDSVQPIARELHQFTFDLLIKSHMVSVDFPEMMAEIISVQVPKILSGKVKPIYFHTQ
Method in brief: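 Gain-of-signal reporter endpoint: cells (CHO-K1, hamster) are treated 24 h, luciferin/ATP reagent added, and luminescence compared with DMSO baseline.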

[16] = molecular target: human Norepinephrine Transporter (NET), SLC6A2 (gene 6530) (UniProt P23975); assay: NVS_TR_hNET: NovaScreen (NVS) Transporter Assay for human Norepinephrine Transporter (NET) (AID 2283377);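 also: cell-free membrane protein extracted from CHO cells expressing human NET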;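 as to AC50: displacement of radioligand from human NET seen as loss of scintillation signal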
human Norepinephrine Transporter (NET), SLC6A2 (gene 6530), sequence (P23975 whole entry, looked up): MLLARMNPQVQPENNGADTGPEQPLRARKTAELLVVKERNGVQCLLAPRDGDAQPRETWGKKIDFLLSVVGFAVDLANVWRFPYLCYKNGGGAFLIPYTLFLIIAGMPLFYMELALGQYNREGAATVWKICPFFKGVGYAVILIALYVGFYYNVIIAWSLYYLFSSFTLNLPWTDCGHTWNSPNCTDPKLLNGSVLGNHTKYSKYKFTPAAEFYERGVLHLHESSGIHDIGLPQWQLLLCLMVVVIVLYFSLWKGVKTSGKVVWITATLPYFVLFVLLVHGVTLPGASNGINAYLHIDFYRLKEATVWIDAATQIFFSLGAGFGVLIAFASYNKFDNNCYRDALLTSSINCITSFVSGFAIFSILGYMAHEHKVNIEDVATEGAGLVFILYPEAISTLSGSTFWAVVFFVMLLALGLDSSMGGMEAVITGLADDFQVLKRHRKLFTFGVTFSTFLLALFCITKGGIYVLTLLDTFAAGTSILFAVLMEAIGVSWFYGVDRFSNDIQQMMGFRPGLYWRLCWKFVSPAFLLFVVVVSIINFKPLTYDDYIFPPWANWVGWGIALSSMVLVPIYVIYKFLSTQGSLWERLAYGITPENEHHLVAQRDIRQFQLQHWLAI
Method in brief: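 CHO cell extracts expressing the transporter; tritiated or iodinated tracer displaced competitively; filtration plus scintillation readout at 1 h. Single-point duplicates at 25 uM, concentration series for follow-up; activity = signal drop relative to DMSO.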

[17] = CEETOX_H295R_ANDR: CeeTox H295R High-throughput Steroidogenesis Assay for Androstenedione (ANDR) (AID 2283436; active = hit-call score of the fitted dose curve at least 0.9, where 1 is the maximum; inactive = score below 0.9); conditions: actives raise or lower the signal
Method in brief: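 48 h chemical exposure, H295R cells, DMEM/F12 + ITS+ and Nu-Serum. Medium androstenedione: MTBE extraction, C18 reverse-phase HPLC, ESI+ MS/MS. Fit bidirectional vs DMSO; MTT viability in same wells.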

Measured: AC50

ClC1=C(Cl)[C@]2(Cl)[C@H]3[C@H]([C@@H]4C=C[C@H]3C4)[C@@]1(Cl)C2(Cl)Cl
inactive: [1] | [2] | [3] | [4] | [5]

CN(C)C(=O)Nc1ccc(Cl)cc1
inactive: [6] | [7] | [9] | [4] | [5]
active: [8] 66.9 µM

N#CC(Br)Br
inactive: [6] | [2] | [3] | [8] | [4] | [5]

ClCCOCCCl
inactive: [6] | [7] | [8] | [9] | [10] | [4] | [5]

O=P(OCCCl)(OCCCl)OCCCl
not listed: [1] | [2] | [3] | [10] | [15] | [16] | [17]
inactive: all other assays above

COC(=O)Nc1nc2ccccc2[nH]1
inactive: [15] | [6] | [9] | [4] | [5]

CCCCCCCCCCCCCN1CC(C)OC(C)C1 (stereo not given)
inactive: [6] | [2] | [3] | [4] | [5] | [14]
active: [9] 72.5 µM | [11] 9.71 µM | [12] 12.5 µM | [13] 17.6 µM

CCNS(=O)(=O)C(F)(F)C(F)(F)C(F)(F)C(F)(F)C(F)(F)C(F)(F)C(F)(F)C(F)(F)F
inactive: [15] | [7] | [9] | [10] | [4] | [5]

O=C1CCCO1
inactive: [15] | [6] | [8] | [9] | [4] | [5]

CN(C)c1ccc(C(=O)c2ccc(N(C)C)cc2)cc1
active: [7] 49 µM | [8] 0.699 µM | [9] 60.1 µM
inactive: [6] | [9] | [4] | [5]

CC(C)(C)OOC(=O)c1ccccc1
inactive: [16] | [6] | [4] | [5]

CC(C)COC(=O)c1ccccc1C(=O)OCC(C)C
inactive: [6] | [8] | [9] | [10] | [4] | [5]
active: [2] 13.7 µM | [3] 13 µM | [7] 17.7 µM

OCCCBr
inactive: [6] | [2] | [3] | [4] | [5]

C[N+](C)(C)CC1CO1 (stereo not given)
inactive: [6] | [2] | [3] | [9] | [4] | [5]
active: [15] 26.1 µM

c1ccc(NNc2ccccc2)cc1
inactive: [6] | [7] | [8] | [9] | [10] | [11] | [12]
active: [10] 82.8 µM | [13] 48.6 µM

[O-][Cl+]O
inactive: [6] | [2] | [3] | [4] | [5]

CNC(=O)Oc1cccc2c1OC(C)(C)C2
not listed: [1] | [7] | [8] | [16]
inactive: all other assays above

Cc1ccc(N)c(N)c1
active: [16] 16.4 µM
inactive: [6] | [9] | [11] | [12] | [14]

CC(C)(O)c1cnn2c(-c3ccc(F)c(-c4c(F)cccc4C#N)c3)cnc2n1
active: [6] 93.7 µM | [7] 35.7 µM | [8] 64.9 µM | [9] 84.7 µM and 91.1 µM | [4] 92.9 µM and 93.2 µM | [5] 92.9 µM and 79.4 µM | [13] 0.408 µM
inactive: [15] | [11] | [12] | [17] | [14]

Clc1ccccc1Cl
inactive: [7] | [8] | [4] | [5]
active: [6] 7.71 µM

OCCOCCO
inactive: [6] | [2] | [3] | [8] | [9] | [4] | [5]
